Results from the supplement of paper PMC11417369.
± gives the standard deviation of the averaged measurements. Over roughly 25,000 sequences, “ln(normalized median fluorescence intensity)” has its median near 8.9; the highest 2% begin near 10. The sample as a whole holds a higher share of the highest values than the screen did.

Tested on: PfAP2-LT AP2 domain (GST-tagged)
Test: gcPBM binding intensity (ln(normalized median fluorescence intensity)); higher = stronger DNA binding
In short: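 Plasmodium falciparum DNA-binding domains carrying a GST tag were expressed in E. coli and applied for 1 h, at about 25 μg on average, to an Agilent 4 × 180k array. The array held primer-extended double-stranded 36-bp intergenic genomic probes together with negative controls, and binding took place in 1× PBS with 1% milk, 0.2 mg/ml BSA, 0.5% salmon testes DNA and 0.03% Triton X-100. An Alexa488 anti-GST antibody detected bound protein, and the array was scanned at 488 nm. Binding intensity is taken as the highest Masliner-normalised natural-log median intensity across replicate spots of either probe orientation.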

Row | Sequence | gcPBM binding intensity (ln)
1 | TGCAAGGAAAAACACACACACACATAAATGTATATA [CACACA_site751] | 9.79 ± 0.25
2 | TTATTTACAACTTCAAATTATGTGTAATACTACTAT [CACACA_negctrl_site741] | 8.73 ± 0.52
3 | ATATATATATATATATGTACACACATCAATCATATT [XGTACX_site4005] | 9.96 ± 0.33
4 | ATTAATTATATATATACACACACATACACCCAAATA [CACACA_site9126] | 9.66 ± 0.23
5 | GAATTATATACTTATTGTACAAAAAAAAAAAAAAAA [XGTACX_site3193] | 8.36 ± 0.4
6 | TTGAAGGTGGCAATGTGTACATAGAATAACCAGTGC [XGTACX_site4738] | 9.15 ± 0.54
7 | AAAAAAAAAACATACACACACATATATATATATATG [CACACA_site1586] | 9.46 ± 0.3
8 | ATGCAATTATATAGTAGTACAAATTTATAAATATAC [XGTACX_site4869] | 8.94 ± 0.37
9 | TTTATTATCTTATTCACACACATATATAAATATGTA [CACACA_site7369] | 9.06 ± 0.42
10 | AAAAAAAAAAAAAAATGTACATATATAATATTTATA [XGTACX_site5117] | 8.54 ± 0.57
11 | ACATATAAATATATTACACACACACTAAAAAAATAA [CACACA_site6209] | 9.69 ± 0.27
12 | GAGCCCAAAAAATTAGGTACGTATAAAGAGGTATTT [XGTACX_site5348] | 8.8 ± 0.54
13 | TATATCTTAATATACACACACACATATATATATATA [CACACA_site4968] | 9.71 ± 0.014
14 | GATGAATAAATCAAAGCACACATACACCCACATATA [CACACA_site7986] | 9.67 ± 0.13
15 | GTATAATAGAAACACACACACACACCCAAAAAAAAA [CACACA_site2010] | 10.3 ± 0.39
16 | TATAAACAGACGAAAACACACATATGTAAATATATA [CACACA_site4428] | 9.15 ± 0.44
17 | ATTCTTTACTCATAAAATTATATTATATAAACTTTT [XGTACX_negctrl_site554] | 8.45 ± 0.52
18 | AAGAAAAGCATAGATGCACACATATATATATATATA [CACACA_site8675] | 10.2 ± 0.32
19 | AAAAAACACCCATACACACACACACCGATATATATA [CACACA_site5808] | 10.2 ± 0.24
20 | AAATAATATAAACATACACACACACCGATATATATA [CACACA_site8945] | 9.92 ± 0.17
21 | ATTTTCTATTTTATTTGTACGTAATTTAATTTTTTT [XGTACX_site3609] | 8.96 ± 0.53
22 | AACACGCGCAGACACACACACACACCCACATATATA [CACACA_site2205] | 10.3 ± 0.27

Row | Sequence | gcPBM binding intensity (ln)
23 | ACAAGAATACACCACGCACACACACTAGAGAAAAAA [CACACA_site9276] | 10.1 ± 0.54
24 | CATACAGACATACATACACACATACATACAGACATA [CACACA_site6996] | 9.56 ± 0.35
25 | AAAAAAAAAAAAAAAAAAAAACACCCAAAAAAATAT [XGTACX_negctrl_site210] | 8.86 ± 0.44
26 | AGAATAAAAAGGAACACACACACACCCATATATATA [CACACA_site3590] | 10.1 ± 0.5
27 | CATAAATGTATATAAACATGCAAGGACAGACTTTTA [TGCATGCA_site900] | 8.92 ± 0.37
28 | GTTACACAAACAAACACACACACACGCACGCACAAA [CACACA_site7191] | 10 ± 0.2
29 | GTATATTTAAATAAAAGTACGTAAAGATATATTTAA [XGTACX_site8087] | 8.86 ± 0.57
30 | ATGATTTATTATTATACACACAAAAAAAAAAAAGGA [CACACA_site264] | 8.84 ± 0.42
31 | ACCATACATACATACACACACACACCCATATATATA [CACACA_site2917] | 10.2 ± 0.26
32 | CACAAACAGACAAACACACACACACGGACATACATA [CACACA_site6350] | 10.1 ± 0.11
33 | AAAAAAACACACACATATATATATATATATATATAT [GTGCAC_negctrl_site498] | 10.2 ± 0.16
34 | CGAAAAAATAAAAAAAAAATAAAATAAAATAAATAA [TGCATGCA_negctrl_site278] | 8.56 ± 0.59
35 | TAATAAAATATGTACACACATACACCCATATATATA [CACACA_site1220] | 9.21 ± 0.35
36 | CATAATACAGATAACACACACAATTATACATAAAAT [CACACA_site5742] | 9.59 ± 0.39
37 | TATATATAATATATATATATGGAAATTCTTTTAAAT [XGTACX_negctrl_site50] | 8.41 ± 0.38
38 | AACATAAGTAAGAATACATGCGGAAATTATATAGAA [TGCATGCA_site112] | 9.03 ± 0.38
39 | AAAAAGAAAAAAAACACACACAAATATAAATAAATA [CACACA_site1183] | 9.24 ± 0.49
40 | TACAGACAGAAATGCACACACATATATATATATATA [CACACA_site2283] | 10.2
41 | ATTTAATTTTCCAAATGTACTTATATTTTTATGAAA [XGTACX_site6144] | 8.27 ± 0.4
42 | AGTTTGTCAATCAACACACACCTATTTATTATAGAT [CACACA_site7777] | 9.1 ± 0.37
43 | GATATTATGTGTTTGGTATTTCGATCTTGTCAGGAC [CACACA_negctrl_site426] | 8.93 ± 0.41
44 | ATATATATTTATATATGTACATATTTTTGTGTATTT [XGTACX_site1183] | 9.14 ± 0.44

Row | Sequence | gcPBM binding intensity (ln)
45 | AATAAATATATAAATACACACAAACATACAGATATA [CACACA_site6088] | 9.37 ± 0.35
46 | AACTCACGAGGACACACACACATATATATATATATA [CACACA_site4711] | 10.38 ± 0.035
47 | TTAAAAAAATATAATACACACCAAAAATATGCACAT [CACACA_site5209] | 9.03 ± 0.38
48 | TTTATATAAATCAAATGTACATATTCCAAATATATA [XGTACX_site8515] | 8.45 ± 0.34
49 | AAAAAAAAAAAAAACACACATACATACATACATATA [CACACA_site4121] | 9.13 ± 0.38
50 | GAACCTTTAAAATACACACCCAAATCCTTTGAAATA [CACACA_site3630] | 8.88 ± 0.42
51 | AAAAGGAAAAATATCACACATATATATATATATATA [CACACA_site5586] | 9.76 ± 0.45
52 | TTTTGGTGGGTTACAAGTACTCAAAATGGATTGTTA [XGTACX_site1951] | 8.56 ± 0.38
53 | TTATATATATATATATGTACACATATATAACATGAT [XGTACX_site6643] | 9.19 ± 0.28
54 | AAGGATCACGCACAAACACACATATTTATATTTATA [CACACA_site6405] | 9.14 ± 0.45
55 | TAATAAATGACAAATTAACACACATATATTATATAT [CACACA_site9294] | 8.98 ± 0.36
56 | TAATTATGCAGACACACACACACACGCAACTAAAAA [CACACA_site7253] | 10 ± 0.3
57 | TATATATAATATGAATGTACACAAAAAGGTAATACA [XGTACX_site6202] | 9.11 ± 0.62
58 | TACACAGACGGACACACACACACACTAGAAAAAAAA [CACACA_site4435] | 10.1 ± 0.59
59 | TATATATATATATATACACACACACCCACCAAAGCG [CACACA_site7904] | 10.02 ± 0.021
60 | TAGATACAGAAACACACACACACATACATATATACA [CACACA_site3437] | 9.97 ± 0.24
61 | AAAATAAAATAAAACACAAAAAAATAAAACAAAATA [CACACA_negctrl_site16] | 8.87 ± 0.49
62 | AATGGTCTTTTCAACACACGTACATAAAAATATTAT [CACACA_site2571] | 8.79 ± 0.44
63 | AAAACATAACATTGTTGTACTACTAATAAAATAAGT [XGTACX_site6149] | 8.8 ± 0.52
64 | ACAGAAAAAAGACACACACACATAATATACATACAT [CACACA_site6991] | 10.1 ± 0.42
65 | TTAAAGCACCCATGCACACACACAAGGGAAAAGAAA [CACACA_site4289] | 9.49 ± 0.4
66 | TTTTTTTTTTTTTGATGTACTTATTTAATAAGATAT [XGTACX_site376] | 8.38 ± 0.47

Row | Sequence | gcPBM binding intensity (ln)
67 | TAATAAAGTGAATAATGTACATTTTATTTATTATAT [XGTACX_site6614] | 8.62 ± 0.45
68 | TGAATAAATCAAAGCACACATACACCCACATATATA [CACACA_site286] | 9.47 ± 0.24
69 | TATATATATAAATACACACACACACCGATATATATA [CACACA_site5408] | 9.97 ± 0.11
70 | ATAAATAAATACTAGGCACACACACCGATATATATA [CACACA_site8649] | 9.76 ± 0.22
71 | TATAAAAAAATATATATATATATATATATATAAATA [TGCATGCA_negctrl_site22] | 9.09 ± 0.37
72 | TATATATTATGACCACCACACACCTATACGCATAAC [CACACA_site2447] | 9.44 ± 0.085
73 | AATTTTTTATATGTCACACATTTATTATTATTATTA [CACACA_site4198] | 8.83 ± 0.48
74 | TTAAACCGTGGGAGCACACACACACCCAGACACATA [CACACA_site4337] | 9.7 ± 0.31
75 | TATGAAGACACAAATACACACACTCAAAAAAAAAAA [CACACA_site2660] | 9.41 ± 0.44
76 | AAAAAATAATAATAAAATGAATAGATATGTATTTAT [TGCATGCA_negctrl_site210] | 8.63 ± 0.52
77 | TACATATATAAAAAAACACACACATATATATATATA [CACACA_site8315] | 9.665 ± 0.021
78 | CACACGCACAGACACACACACACACGGATATAAATA [CACACA_site6301] | 10.2 ± 0.38
79 | TATTTATTAAGACACACACACACACGCACAAAATAA [CACACA_site6254] | 10.3 ± 0.33
80 | AATTAATAACAAAATAAACACACATATATAAATACA [CACACA_site8456] | 9.03 ± 0.38
81 | ATAAAAAAGAAACAAACACACATACATACAAACAAA [CACACA_site4256] | 9.47 ± 0.33
82 | TTACACTAAATATGTTCACACATTTTTTCCATCATA [CACACA_site4647] | 8.79 ± 0.45
83 | GTAAAAAAATAGCACACACACAAAAACACGCACAAA [CACACA_site6723] | 10.1 ± 0.23
84 | TAAATACTAATATGTACACACATATAGATATAGATT [CACACA_site7247] | 8.96 ± 0.38
85 | AAAATAAGAAAACAAATGCACACCATTTATATAGAT [CACACA_site1055] | 9.03 ± 0.39
86 | AAAACACAAAAAAAATGTACACATATATATATATAT [XGTACX_site8509] | 9.84 ± 0.12
87 | ATTTATATATATGTATGTACGTATGTGTGTATATGT [XGTACX_site7587] | 9.36 ± 0.35
